Measurements: PubChem BioAssay (NCI)
About 83,000 compounds went through this panel and 20% of them were active in at least one assay; those are over-represented in the sample as a whole.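 Negative percent growth values reflect cell death: -40 means 40% of the cells present at the start died, and -100 means all died.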 Unmarked numbers belong to inactive results. Calls of active or inactive are those of the source. How the source made its calls: active means growth percent below 10; inactive means the rest.

What was measured:
Test in all cases: NCI-60 one-dose screen, 48 h (100 = growth as untreated, 0 = no growth, -100 = all killed)
Details in all cases: 10 µM unless noted
[1] = system: SR leukemia
[2] = system: RPMI-8226 leukemia
[3] = system: OVCAR-8 ovarian
[4] = system: OVCAR-5 ovarian
[5] = system: OVCAR-4 ovarian
[6] = system: SK-OV-3 ovarian
[7] = system: OVCAR-3 ovarian
[8] = system: HS 578T breast
[9] = system: NCI/ADR-RES ovarian
[10] = system: BT-549 breast
[11] = system: MDA-MB-435 melanoma
[12] = system: SW-620 colon
[13] = system: MCF7 breast
[14] = system: HCT-116 colon
[15] = system: HCC-2998 colon
[16] = system: KM12 colon
[17] = system: IGROV1 ovarian
[18] = system: T-47D breast

SMILES	growth [1]	growth [2]	growth [3] [%]	growth [4]	growth [5]	growth [6]	growth [7]	growth [8]	growth [9]	growth [10]	growth [11]	growth [12]	growth [13]	growth [14]	growth [15]	growth [16]	growth [17]	growth [18]
C=C(CN1CCN(c2cccc(C(F)(F)F)n2)CC1)c1ccc(C(=O)Nc2ccccc2N)cc1	-20.9% (active)	4.35% (active)	18.8	34.8%	32.9%	21.2%	-38.2% (active)	41.1%	1.99% (active)	22.8%	-9.74% (active)	55.2%	1.51% (active)	15.5%	-41% (active)	-3.75% (active)	–	–
COc1ccc(S(=O)(=O)NCCNc2nccc(-c3c(-c4cccc(N)c4)nc4sccn34)n2)cc1	107%	96%	98.2	121%	82.4%	108%	100%	97.9%	–	82.8%	103%	113%	–	98%	122%	64.6%	98%	75.9%
Oc1c(Cl)cc(Cl)cc1CNc1nccnn1	93.5%	105%	108	101%	106%	107%	92.1%	114%	–	–	99.3%	102%	99.2%	98.1%	98.6%	93.1%	96.3%	105%
CCOC(=S)SCc1ccc(Cl)cc1	80.2%	108%	–	95.6%	95.6%	150%	94.4%	107%	105%	96.3%	101%	101%	103%	92.3%	131%	108%	104%	120%
CC1(C)OCC2OC3(C(=O)O)OC(C)(C)OC3C2O1 (centres undefined)	101%	117%	–	106%	118%	101%	99.2%	102%	107%	105%	104%	109%	112%	106%	102%	100%	106%	95.4%
CCN(CC)CCCNc1cccc2c(SCc3ccccc3)ccnc12	-27.9% (active)	-39.7% (active)	89.9	107%	104%	97.8%	36.8%	–	42%	74.8%	-27.9% (active)	55%	98.6%	75%	25.4%	34%	-40.3% (active)	103%
O=c1c2cccc3c(Nc4c(F)cccc4F)ccc(c32)c2nc3ccccc3n12	21.5%	75.4%	–	99.5%	82.9%	89.1%	91.5%	110%	95.4%	98.7%	111%	102%	20.4%	98.4%	72.7%	78.9%	53.4%	52.7%
COc1ccc2c(c1)C(=O)/C(=C/c1cccc(OCC(=O)Nc3nc4c(s3)CCCC4)c1)O2	-17.2% (active)	-6.7% (active)	–	-13.6% (active)	8.81% (active)	119%	-68.6% (active)	-16.2% (active)	10.4%	-65.4% (active)	27.3%	-61.6% (active)	21.9%	-25.7% (active)	-66.7% (active)	-68.3% (active)	-47.4% (active)	47.1%
O=S(=O)(NCCCNc1cc(-c2cn(-c3ccccc3)nc2-c2cccc(O)c2)ccn1)c1ccccc1	35.5%	32.1%	46.1	–	59.8%	66.4%	58.9%	46.9%	51.3%	44.1%	52.3%	25.5%	31.6%	40%	22.1%	30.1%	59.2%	18.4%
O=C(Nc1cccc2c1C(=O)c1cccc(Nc3cccc4c3C(=O)c3cccc(NC(=O)c5ccccc5)c3C4=O)c1C2=O)c1ccccc1	101%	107%	96.1	114%	118%	101%	123%	–	105%	113%	104%	109%	107%	109%	114%	114%	75.6%	116%
Cc1cccc(NC(=O)c2sc3nc4c(cc3c2N)C(=O)CCC4)c1	26.2%	31.6%	–	44.6%	40.1%	35.3%	7.66% (active)	18.6%	17.4%	41.6%	-52.8% (active)	26.6%	22.6%	29.3%	33.7%	21.4%	-4.52% (active)	44%
Cl/C(=N\Nc1ccccc1)c1ccccc1	123%	104%	–	99.1%	92.1%	89.4%	91.4%	108%	82.9%	98.8%	80.6%	105%	87.4%	102%	102%	–	85.6%	89.9%
N=S(=O)(NC(=O)c1ccc(Cl)cc1Cl)c1ccc(Br)s1 (centres undefined)	75%	86.5%	90.9	119%	–	96.4%	105%	87.3%	91.3%	99.5%	96.2%	80.9%	91.5%	80.6%	102%	88.5%	-1.49% (active)	103%
CCCCCCCCCCCCS(=O)CC(C)O (centres undefined)	110%	98.6%	–	103%	101%	102%	120%	101%	117%	109%	96.3%	106%	93.2%	109%	111%	116%	120%	98.2%
Cc1ccc(C2CC3c4ccccc4C2C2CCCCN32)cc1 (centres undefined)	106%	60.1%	109	96.2%	82.6%	91.7%	67.7%	93.3%	94.1%	–	97.8%	106%	95.7%	95.1%	93.1%	–	–	–
Nc1nc2c(c3ncccc13)C(c1ccc(Cl)c(Cl)c1)Cc1ncccc1-2 (centres undefined)	0.136% (active)	15.8%	–	81.3%	67.6%	19.7%	-8.92% (active)	31.5%	4% (active)	31.1%	6.95% (active)	21.7%	12.2%	18.4%	41.7%	21.5%	50.8%	16%
COc1ccc(CNc2nccnn2)cc1	52.1%	108%	–	96.4%	111%	109%	105%	111%	99.4%	114%	102%	104%	99.4%	101%	98.7%	99.3%	101%	105%
CN1/C(=C\C=C\C2=[N+](C)c3ccccc3C2(C)C)C(C)(C)c2ccccc21	-32.8% (active)	-8.69% (active)	–	20.9%	10.5%	-2.66% (active)	2.1% (active)	23.4%	14.3%	-17.7% (active)	-48.9% (active)	8.18% (active)	-2.53% (active)	0.854% (active)	-60.8% (active)	-64.9% (active)	2.4% (active)	-9.24% (active)
